Compound activity (PubChem)
Shown are actives, neighbours in structure and some others; about 18% of the full set was active somewhere.
DT40 TDP1 no CPT – qHTS for Inhibitors of human tyrosyl-DNA phosphodiesterase 1 (TDP1): qHTS in cells in absence of CPT. AID 686978, 2013. DT40 Tdp1-/- hTDP1 cells, no CPT, ATP luminescence, 48 h. Potency, µM (titrated, usually from 46.2 µM), for the others: at the highest dose activity change, negative = growth inhibition, usual class: inhibitors. 420,000 compounds, 15% hits; note: potency is the fitted concentration of half-maximal effect; % is set by controls: 0 for no effect and ±100 for the full control effect; nearly all actives have a fitted effect of over 55% in size
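Growth kinetics read by CellTiter-Glo luminescence after ≥48 hr at 37 °C. Cells: DT40 Tdp1-/- stably carrying human TDP1, 400 per well, compound exposure in the absence of CPT (DMSO vehicle).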
IL-1B inflam inh – qHTS for Inhibitors of Inflammasome Signaling: IL-1-beta AlphaLISA Primary Screen; THP-1 LPS/ATP IL-1B secretion, AlphaLISA, 16 h; stronger effect = lower value; activity change, % at 57.5 µM; 360,000 compounds, 4.7% hits; AID 743279, 2014; in the data active = activity change below about -50%; inconclusive = mostly about -30% to -49%; note: % is set by controls: 0 for no effect and ±100 for the full control effect
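Secreted IL-1B measured by AlphaLISA bead assay after 16 h compound exposure of THP-1 cells; compounds (final up to 57.5 uM) added 1 h before LPS (250 ng/mL) and ATP (1.25 mM) stimulation; lower signal means less secretion.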
DT40 TDP1 CPT – qHTS for Inhibitors of human tyrosyl-DNA phosphodiesterase 1 (TDP1): qHTS in cells in presence of CPT | Potency, µM (highest dose often 46.2 µM), inactives show at the top dose activity change, negative = growth inhibition, actives largely listed as inhibitors | 420,000 compounds, 12% hits | chicken DT40 Tdp1-/-;hTDP1 cells + 20 nM CPT, ATP luminescence, 48 h; note: potency is the fitted concentration of half-maximal effect; % is set by controls: 0 for no effect and ±100 for the full control effect; nearly all actives have a fitted effect of over 55% in size
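Chicken DT40 Tdp1-/- cells complemented with human TDP1, 400 cells/well, exposed to compounds plus 20 nM camptothecin for at least 48 h at 37 C; viability read as ATP content by CellTiter-Glo luminescence.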
TGFb SMAD3 inh – qHTS for Inhibitors of TGF-b; AID 588855, 2011; HepG2 CAGA-GFP TGF-b/SMAD3 reporter, GFP fluorescence, 18 h; TGF-beta stimulated, 500 pg/mL final; 410,000 compounds, 1.2% hits; Potency, µM (doses to about 46.1 µM), for the others: top-dose activity, negative = inhibition, hits mostly inhibitors; note: potency is the fitted concentration of half-maximal effect; % is set by controls: 0 for no effect and ±100 for the full control effect; nearly all actives have a fitted effect of over 65% in size
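TGF-beta reporter screen: HEPG2 CAGA-GFP, 1% FBS, 500 pg/mL TGF-beta final, 18 h; per-cell GFP summed per well; curves fitted and categorized by class.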
TDP1 inh – qHTS Assay for Inhibitors of Tyrosyl-DNA Phosphodiesterase (TDP1); Tyrosyl-DNA phosphodiesterase 1 (Homo sapiens), Q9NUW8; recombinant TDP1, AlphaScreen DNA substrate cleavage; Potency, µM (series often up to 130 µM), without a hit: top-dose activity change, negative = inhibition, actives largely listed as inhibitors; 350,000 compounds, 0.28% hits; AID 485290, 2010; note: potency is the fitted concentration of half-maximal effect; % is set by controls: 0 for no effect and ±100 for the full control effect; nearly all actives have a fitted effect of over 40% in size
Target sequence (Q9NUW8 whole entry, looked up): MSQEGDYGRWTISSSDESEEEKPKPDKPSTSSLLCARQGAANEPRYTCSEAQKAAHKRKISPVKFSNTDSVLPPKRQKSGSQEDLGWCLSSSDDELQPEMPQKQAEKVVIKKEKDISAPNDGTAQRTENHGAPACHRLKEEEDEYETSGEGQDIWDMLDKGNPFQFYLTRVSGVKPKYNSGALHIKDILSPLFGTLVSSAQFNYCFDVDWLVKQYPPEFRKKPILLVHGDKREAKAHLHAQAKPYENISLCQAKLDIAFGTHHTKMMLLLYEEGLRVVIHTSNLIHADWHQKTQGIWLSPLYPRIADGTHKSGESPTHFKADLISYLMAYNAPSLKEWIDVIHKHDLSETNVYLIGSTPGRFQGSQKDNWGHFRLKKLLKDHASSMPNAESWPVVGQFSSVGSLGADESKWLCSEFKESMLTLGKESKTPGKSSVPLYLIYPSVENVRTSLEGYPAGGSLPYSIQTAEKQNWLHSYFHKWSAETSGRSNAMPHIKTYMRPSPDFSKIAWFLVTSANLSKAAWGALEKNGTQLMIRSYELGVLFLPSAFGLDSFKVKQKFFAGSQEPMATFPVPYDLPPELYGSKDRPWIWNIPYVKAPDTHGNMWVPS
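Signal: AlphaScreen proximity between streptavidin donor and anti-FITC acceptor beads on intact substrate. Reaction: Tdp1 1 nM, substrate 15 nM final, 5 min RT after 15 min compound preincubation.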
HepG2 tox – qHTS for Inhibitors of TGF-b: Cytotox Counterscreen. HepG2 CAGA-GFP viability, ATP luminescence, 18 h. Potency, µM (titrated, usually from 46.1 µM), for inactives: at the highest dose activity change, negative = cytotoxicity, actives largely listed as cytotoxic. 410,000 compounds, 0.76% hits. AID 588856, 2011; note: potency is the fitted concentration of half-maximal effect
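CellTiter-Glo luminescence gave cytotoxicity after 18 hours at 37 degrees C. The cells were HepG2 CAGA-GFP in 1% FBS DMEM, stimulated with 500 pg/mL TGF-beta after compound addition. %Activity was normalised to no-cell wells (complete cell-killing) and DMSO (no toxicity), and curves were fitted and classified.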
Starred values were filed as active, the others as inactive; u = inconclusive; x = no result given; [ ] = another dose, or the depositor's remark. Unless noted, calls come from the whole dose curve; as a rule, active = well fitted curve in the direction sought with a large enough effect; inconclusive = small, poorly fitted or top-dose-only effect, or another doubt; inactive = no such curve, though single readings can be large; an effect the other way counts as inactive or inconclusive.

SMILES	DT40 TDP1 no CPT	IL-1B inflam inh	DT40 TDP1 CPT	TGFb SMAD3 inh	TDP1 inh	HepG2 tox
O=C(NCc1ccccc1)Oc1cccc(Cl)c1	16.4µM*	0.0	u	-4.2%	-2.6%	-17.0%
COc1ccc(-n2nnnc2C(c2cccs2)N2CCC(n3c(=O)[nH]c4ccccc43)CC2)cc1 (stereo unspecified)	13µM*	-25.4	11.6µM*	u	x	-2.9%
Cc1cccc(CCNCc2cc3cc(C)cc(C)c3[nH]c2=O)c1	-24.2%	0.0	u	-26.5%	x	-30.4%
CNC1[C@@H](O)C(OC2C(N)C[C@H](N)[C@@H](O[C@@H]3OC(C(C)O)C(O)C(O)C3N)C2O)OC[C@]1(C)O (stereo partly specified)	-13.0%	x	u	x	10.7%[56.1 µM]	x
CCOc1ccc(NC(=O)CSc2oc(-c3ccccc3)nc2S(=O)(=O)c2ccc(Cl)cc2)cc1	20.6µM*	x	7.31µM*	-21.5%	2.9%	-4.4%
COC(=O)C1=C(c2ccc(-c3ccccc3)c(F)c2)C[C@@H]2CC[C@H]1N2C(=O)NCCOc1ccccc1Cl	u	u	u	u	0.6%	-1.0%
NC(Cc1ccc(O)cc1)C(=O)NN=Cc1ccc(N(CCCl)CCCl)cc1 (stereo unspecified)	13µM*	-1.7	8.2µM*	-4.8%	x	-3.5%
COC(=O)C1=C(c2cc3ccccc3s2)C[C@@H]2CC[C@H]1N2C(=O)NCC1CC1	16.4µM*	10.9	u	u	x	-25.1%
CC(C)CC(NC(=O)CCCNC(=O)CCC(=O)OC1O[C@H]2OC3(C)CC[C@H]4[C@H](C)CCC(C1C)C24OO3)C(=O)O (stereo partly specified)	0.184µM*	-5.5	0.206µM*	-5.0%	x	-4.7%
COc1cccc(C(c2nnnn2-c2ccc3c(c2)OCCO3)N2CCC(n3c(=O)[nH]c4ccccc43)CC2)c1OC (stereo unspecified)	2.31µM*	32.3	2.91µM*	u	x	12.6µM*
Cc1ccc(-n2c(O)c(/C=C3/C(c4ccccc4)=Nc4ccccc43)c(=O)[nH]c2=O)cc1	7.31µM*	-57.6*	5.8µM*	u	-2.7%	-30.0%
COc1cc(C2c3cc4c(cc3C(OC(C)=O)[C@H]3COC(=O)C23)OCO4)cc(OC)c1OC (stereo partly specified)	0.0326µM*	x	1.03µM*	x	7.3%[56.1 µM]	x
C=C(C)[C@H]1[C@H]2OC(=O)[C@@H]1[C@]1(O)C[C@H]3O[C@]34C(=O)O[C@H]2[C@@]14C	x	x	x	x	-5.1%[21 µM]	x
O=C(Nc1ccc2oc(-c3cccnc3)nc2c1)c1ccc(-c2cccc(Cl)c2)o1	7.31µM*	x	-78.0%	u	x	5.4%
CC(C)[C@]1(NC(=O)[C@@H]2C=C3c4cccc5[nH]cc(c45)C[C@H]3N(C)C2)O[C@@]2(O)C3CCCN3C(=O)[C@H](Cc3ccccc3)N2C1=O (stereo partly specified)	u	x	u	x	17.8%[56.1 µM]	x
ClC=CCl	x	x	x	x	21.1%	x
CN1C[C@@H](CS(=O)(=O)N(C)C)C[C@@H]2c3cccc4c3c(cn4C)C[C@H]21	x	x	x	x	11.3%[56.1 µM]	x
CCN(CC)CCCOC(=O)C(OC(C)C)(c1ccccc1)c1ccccc1	18.4µM*	-56.3*	23.1µM*	-2.9%	-2.5%	-30.6%
COC(=O)C1=C(c2ccc(OC(F)(F)F)cc2)C[C@@H]2CC[C@H]1N2C(=O)N1CCCC1	1.84µM*	-1.3	1.84µM*	u	0.5%	3.3%
c1ccc2c(N3CCNCC3)cccc2c1	u	u	18.4µM*	9.5%	10.2%[56.1 µM]	-8.7%
NCC(CS(=O)(=O)O)c1ccc(Cl)cc1 (stereo unspecified)	-21.1%	x	3.0%	x	-8.5%	x
